Compound activity deposited in PubChem BioAssay by National Center for Advancing Translational Sciences (NCATS).
Casp7 inh: blocks human caspase-7 allosterically or competitively; P55210; recombinant caspase-7, Ac-DEVD-AFC fluorescence rate; Potency, µM (highest dose often 57.5 µM), inactives show top-dose activity change, negative = inhibition, actives largely listed as inhibitors; 75,000 tested, 0.02% active; AID 889; active = well fitted inhibition curve with a large enough effect in the main read-out, with a control signal flat, not every such curve was filed as active; inconclusive = small, poorly fitted or top-dose-only effect, or a change in a side signal; also: % of control where 0% means no effect
ALOX15B inhib: 15-hLO-2 (ALOX15B) enzyme inhibition; purified 15hLO-2, xylenol orange hydroperoxide absorbance; 110,000 tested, 0.56% active; AID 881; Potency, µM (titrated, usually from 57.1 µM), for the others: at the highest dose activity change, negative = inhibition, most hits filed as inhibitors; also: % is scaled to controls: 0 for no effect and ±100 for the full control effect; nearly all actives have a fitted effect of over 60% in size
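Purified human 15hLO-2 (50 nM final) preincubated with compounds 15 min at room temperature in 25 mM Hepes pH 7.5, 0.01% Triton X-100, then 45 uM arachidonic acid added for 90 min; hydroperoxide detected via ferrous/xylenol orange, 573/405 nm absorbance ratio.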
ALOX15 inhib: inhibitors of human 15-lipoxygenase (ALOX15); purified 15hLO-1, xylenol orange hydroperoxide absorbance; Potency, µM (top dose mostly 57.1 µM), without a hit: top-dose activity change, negative = inhibition, usual class: inhibitors; 74,000 tested, 1.4% active; AID 887; also: % is scaled to controls: 0 for no effect and ±100 for the full control effect; nearly all actives have a fitted effect of over 55% in size
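Quantitative HTS in 25 mM Hepes pH 7.5 containing 0.01% Triton X-100: human 15hLO-1 at 40 nM, arachidonic acid at 50 uM, 6 min turnover. Product quantified via ferrous oxidation/xylenol orange, 573:405 nm absorbance ratio.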
Casp1 inh: allosteric or competitive inhibitors of human caspase-1. P29466. Caspase-1 enzyme, Ac-WEHD-AFC fluorogenic rate. Potency, µM (top dose mostly 57.5 µM), without a hit: at the top dose activity change, negative = inhibition, usual class: inhibitors. 75,000 tested, 0.03% active;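 also: plate controls were vehicle for no effect and no substrate for full effect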
ERK AVP block: inhibitors of vasopressin-stimulated ERK signaling pathway | HEK293-V1b, vasopressin-stimulated pERK AlphaScreen | Potency, µM (titrated, usually from 57.5 µM), without a hit: at the highest dose activity, negative = inhibition, usual class: inhibitors | 72,000 tested, 0.99% active | AID 995; also: % is scaled to controls: 0 for no effect and ±100 for the full control effect; nearly all actives have a fitted effect of over 55% in size
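qHTS, compounds titrated on V1b-expressing HEK293 cells. Preincubation 30 min at 37C, vasopressin 25 nM for 5 min, lysis 10 min, bead incubation 5 hr at room temperature.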
* = called active by the depositor; ? = inconclusive; . = no result given; [ ] = another dose, or the depositor's remark. A selection: hits, their analogues and other compounds. The true share with any hit is near 1.7%. Unless noted, calls follow the shape of the dose curve; as a rule, active = well fitted curve in the direction sought with a large enough effect; inconclusive = small, poorly fitted or top-dose-only effect, or another doubt; inactive = no such curve, though single readings can be large; an effect the other way counts as inactive or inconclusive. Potency is read from the fitted curve at half-maximal effect.

SMILES	Casp7 inh	ALOX15B inhib	ALOX15 inhib	Casp1 inh	ERK AVP block
CCOc1ccccc1N1CCN(c2nc3ccccc3nc2C(C#N)C(=O)OC)CC1 (stereo unspecified)	.	-17%	.	.	.
CCOC(=O)c1[nH]cc(-c2ccccc2)c1N1CCOCC1	0%	-18%	25µM*	0%	5%
O=C1CC(O)(C(F)(F)F)Oc2c1ccc1ccccc21 (stereo unspecified)	-9%	-14%	-8%	-12%	16µM*
c1csc(CNc2ccnc(-c3ccoc3)n2)c1	-12%	-15%	20µM*	-6%	-27%
COc1ccc2c(c1)c(=O)oc1cc(OCC(=O)N3CCC(C)CC3)ccc12	-14%	-5%	?	1%	?
COc1ccc(/C=C/C(=O)O)cc1	.	15%[0.0915 µM]	.	.	.
COc1ccc(C(=O)Nc2ccc3c(c2)Cc2ccccc2-3)cc1	.	-7%	.	.	.
COc1ccc(CNc2cc(-c3ccccc3C)ncn2)c(OC)c1	-7%	23%	7%	-6%	13µM*
O=c1c(-c2cc(O)c(O)c(O)c2)coc2cc(O)c(O)c(O)c12	-8%	24%	10µM*	2%	-4%
N#C/C(=C\c1ccc(O)c(O)c1)S(=O)(=O)c1ccccc1	-10%	?	4µM*	-3%	-7%
O=c1c2cccc3c2c(nn1-c1ccccc1)-c1ccccc1-3	.	-20%	.	.	.
Oc1cccc(C(=S)N2CCN(Cc3ccccc3)CC2)c1	-1%	-25%	13µM*	-1%	-7%
CCOC(=O)CCN1C(=O)[C@H]2[C@H]3[C@H](O)[C@H](O)C/C(=N/OC/C=C(\C)CCC=C(C)C)[C@@H]3CC[C@@H]2C1=O	-2%[11.5 µM]	.	-3%[11.4 µM]	-1%[11.5 µM]	4%[11.5 µM]
CCNc1ncc2nc(CCc3ccccc3)c(=O)n(C)c2n1	?	5%	25µM*	.	?
Nc1nc(Cl)nc2c1ncn2[C@@H]1O[C@@H](COP(=O)(O)OP(=O)(O)OP(=O)(O)O)[C@@H](O)[C@H]1O	1%	3%	9%	3%	15%
COc1ccc(NC2=NC3(CCCCC3)N=C(N)N2)cc1	4%	20%	25µM*	-1%	3%
COc1ccc(N2CSC3=C(C#N)C(c4cc(OC)c(OC)cc4OC)CC(=O)N3C2)c(OC)c1 (stereo unspecified)	?	?	?	.	4%
CCCCOc1ccc(NC2=NC3(CCCCC3)N=C(N)N2)cc1	1%	53%	?	2%	18%
COc1ccc(NC(=O)c2cc(-c3cc(C)ccc3O)n[nH]2)cc1Cl	-2%	-17%	-5%	1%	-3%
O=c1c2ccccc2sn1-c1ccc(S(=O)(=O)N2CCCCC2)cc1	-2%	.	?	-1%	-9%
CCNc1ncc2nc(CCc3ccccc3)c(=O)n(C3CC3)c2n1	?	13%	-8%	.	?
N#Cc1c(N)n[nH]c1-c1cc2c([nH]1)CCCC2	-1%	.	-28%	-1%	-21%
CO[C@H]1COC(=O)[C@@H](CCSC)NC(=O)C/C=C\[C@@H](C)[C@H](OC)COC(=O)[C@@H](OCc2ccccc2)/C=C\[C@@H]1C	0%[11.5 µM]	.	5%[11.4 µM]	0%[11.5 µM]	-10%[11.5 µM]
N#Cc1cc2c(nc1SCc1cccnc1)CCC2	-1%	4%	0%	0%	-16%
COCCn1c(=O)c(-c2ccc(Cl)cc2)nc2cnc(N3CCOCC3)nc21	?	-4%	-7%	.	12%
SMILES	Casp7 inh	ALOX15B inhib	ALOX15 inhib	Casp1 inh	ERK AVP block
COC(=O)C1C(=O)c2c([nH]c(C(=O)OC3CCCCC3)c2C)CC1C (stereo unspecified)	-1%	.	0%	-7%	-5%
CC(C)(C)c1ccc(-c2nnc(SCc3ccc(Cl)cc3)n2-c2cccc(C(F)(F)F)c2)cc1	1%[11.5 µM]	2%[11.4 µM]	5%[11.4 µM]	-2%[11.5 µM]	-16%[11.5 µM]
Cc1ccc(C)o1	-1%	-4%	-3%	-3%	12%
COc1cc(C2NC(=O)NC(c3ccccc3)=C2C(C)=O)ccc1OCC(=O)O (stereo unspecified)	?	-6%	7.9µM*	.	-4%
CC(C)C(c1nnnn1Cc1ccco1)N1CCN(c2nc3ccccc3s2)CC1 (stereo unspecified)	3%	-8%	-13%	-3%	2µM*
Cn1c(-c2ccc(F)cc2)cnc1NCc1cccc(F)c1	.	30%	.	.	.
CCOC(=O)C1=C(C)N=C2c3ccccc3C(=O)C2C1c1ccc(Cl)cc1 (stereo unspecified)	.	-14%	.	.	.
CC1(C)CC(NC(=O)c2coc(=O)c(Br)c2)CC(C)(C)N1	-10%	3%	-2%	-10%	20µM*
COc1ccc2c(c1)C(c1cc(OC)c(OC)c(OC)c1)CC(=O)O2 (stereo unspecified)	.	-13%[0.0915 µM]	.	.	.
CCO[C@H](c1cc(OC)cc([N+](=O)[O-])c1OC)[C@H](C)/C=C\CC(=O)OC	0%[11.5 µM]	.	7%[11.4 µM]	0%[11.5 µM]	4%[11.5 µM]
CCCn1c(-c2ccc(F)cc2)nc2c(NCCCN3CCCCC3C)nc(C)nc21 (stereo unspecified)	-4%	52%	-11%	-4%	-7%
Oc1ccc(Nc2nc(N3CCCC3)c3ccccc3n2)cc1	4%	9%	?	-1%	32µM*
COC(=O)NC(c1cccs1)C(C(C)=O)C(=O)OC (stereo unspecified)	1%[11.5 µM]	.	23%[11.4 µM]	3%[11.5 µM]	14%[11.5 µM]
COc1cc(C(Nc2ccc3c(c2)OCO3)C(=O)NC2CCCCC2)cc(OC)c1OC (stereo unspecified)	2%	?	0.63µM*	-3%	?
CCN1C(=O)CC(N2CCN(c3ccc(Cl)cc3)CC2)C1=O (stereo unspecified)	-3%	3%	4%	-3%	6%
Cc1ccc(-c2cc(-c3ccc(Cl)cc3)c(C#N)c(N)n2)o1	-2%	6.3µM*	-4%	-3%	6%
O=C(/C=C/c1ccc(O)c(O)c1)OCCc1ccccc1	-1%	10µM*	0.5µM*	-1%	-23%
COc1ccc(/C=C/C(=O)c2ccc(O)cc2O)cc1OC	0%	-6%	16µM*	1%	16µM*
c1ccc(C2=Nc3ccccc3SC2c2nc3ccccc3[nH]2)cc1 (stereo unspecified)	.	25µM*	.	.	.
CC(=O)Oc1cc(OC(C)=O)c2c(=O)cc(-c3ccc(OC(C)=O)c(OC(C)=O)c3)oc2c1	?	-23%	-14%[25.6 µM]	.	?
Cn1c(-c2ccc(F)cc2)cnc1NCc1ccccc1	-1%	-4%	?	-3%	25µM*
CN(C)c1ccc(-c2cncnc2NCc2cccnc2)cc1	0%	13%	-2%	0%	-22%
COc1ccc2c(c1)-c1nc(NC(=O)c3cccs3)sc1CC2	-21%	13%	13µM*	-13%	.
Cc1cc(OCCCCCNCCO)cc(C)c1Cl	0%	24%	-29%[11.4 µM]	-1%	40µM*
COc1ccc(C2CC(=O)N3CN(c4ccc(C)c(Cl)c4)CSC3=C2C#N)cc1OC (stereo unspecified)	?	25µM*	3.2µM*	32µM*	-12%
COc1ccc(NC(=O)COC(=O)CCCc2c[nH]c3ccccc23)cc1	.	-10%	.	.	.
c1ccc2c(CSCc3cccc4ccccc34)cccc2c1	-1%[11.5 µM]	4%[11.4 µM]	-3%[11.4 µM]	-4%[11.5 µM]	1%[11.5 µM]
